hcDAF-12 act – activators of H. contortus DAF-12 nuclear receptor; HEK293 hcDAF-12 lit1-tk-luc reporter, luminescence; 0% DMSO, 100% Δ7-dafachronic acid; activation, % at 6.8 µM; 370,000 compounds, 1.4% hits;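 active = activation above the mean of all tested compounds plus 3 SD, cut at about 5.5% in these data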;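 also: 100% = response to 3 µM Δ7-dafachronic acid high control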
ssDAF12 agonist – activators of S. stercoralis DAF-12 nuclear receptor. 370,000 compounds, 1% hits. HEK293 ssDAF-12/GRIP1 lit1-tk-luc reporter, luminescence; % of 3 µM dafachronic acid response. activation, % at 6.8 µM;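 active = activation above the mean over all tested compounds plus 3 SD, cut at about 0.9% in these data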;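 also: 0% = DMSO-only wells and 100% = 3 µM delta7-dafachronic acid wells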
DAX1 inh-1 – NR0B1 (DAX1) inhibition. 340,000 compounds, 0.99% hits. inhibition, % at 6.75 µM. P51843. HEK293 Gal4-DAX1 luciferase reporter, luminescence;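 active = inhibition above the mean over all tested compounds plus 3 SD, cut at about 4.2% in these data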;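 also: 0% = DAX1-transfected cells with DMSO and 100% = empty-vector control cells with DMSO; inhibition shows as a rise in luminescence from relieved DAX1 repression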
Target sequence (P51843 207-470 limits assumed): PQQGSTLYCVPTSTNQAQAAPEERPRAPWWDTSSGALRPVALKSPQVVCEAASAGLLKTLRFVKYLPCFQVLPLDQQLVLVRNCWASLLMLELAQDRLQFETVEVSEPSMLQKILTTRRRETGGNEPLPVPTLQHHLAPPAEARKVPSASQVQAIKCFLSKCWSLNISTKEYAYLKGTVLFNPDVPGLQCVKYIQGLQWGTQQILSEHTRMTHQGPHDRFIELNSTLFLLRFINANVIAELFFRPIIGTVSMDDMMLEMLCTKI
DAX1 inh-2 – inhibitors of DAX1 repression of SF-1 activated StAR promoter | inhibition, % at 6.8 µM | HEK293T StAR-luciferase reporter, SF-1/DAX-1 repression relief | AID 652010 | 370,000 compounds, 1.1% hits;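 active = inhibition above the mean over all tested compounds plus 3 SD, cut at about 3.6% in these data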;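 also: 0% = DAX-1 cells with DMSO and 100% = cells lacking DAX-1 with DMSO; higher inhibition means more luminescence from relief of DAX-1 repression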
hgDAF-12 ag – agonists of H. glycines DAF-12 nuclear receptor. 370,000 compounds, 1.8% hits. HEK293 GAL4-hgDAF12 UAS-luciferase reporter, agonist luminescence; normalized to butyrate control. activation, % at 6.8 µM;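 active = activation above a cutoff set at the mean of all screened compounds plus 3 SD, cut at about 10% in these data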;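 also: 0% = DMSO wells and 100% = sodium butyrate wells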
DAX1 inh confirm – NR0B1 (human) inhibition, confirmation; inhibition, % at 6.8 µM; shares compounds with DAX1 inh-2; 2,400 compounds, 87% hits; AID 652134; HEK293T StAR-promoter luciferase reporter, SF-1/DAX-1 repression;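 active = inhibition above the average of every tested compound plus 3 SD, cut at about 3.8% in these data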;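 also: 0% = DAX-1 cells with DMSO and 100% = no DAX-1 control cells with DMSO; active compounds raise luminescence by relieving repression of the StAR reporter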
SF1 AF2mut Luc – nonselective inhibitor or artifact in SF-1 mutant DAX1 counter-screen; shares compounds with DAX1 inh-2; HEK293 StAR-luciferase, SF-1 AF2 mutant, luminescence; inhibition, % at 6.8 µM; 2,400 compounds, 78% hits; AID 652136;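 active = inhibition above the mean of all tested compounds plus 3 SD, cut at about 3% in these data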;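 also: 0% = DAX-1 transfected cells with DMSO and 100% = cells without DAX-1 with DMSO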
LXRb hcDAF ctr – counter-screen for hcDAF-12 agonists: agonists of human LXR-beta; 3,400 tested, under 10 active; HEK293 Gal4-LXR tk-luc reporter, luminescence, 24 h; normalized: DMSO 0%, positive control 100%; shares compounds with hcDAF-12 act; activation, % at 6.8 µM;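 active = mean percent activation of the reporter above a cutoff set as the average over tested compounds plus their standard deviation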
Target sequence (P55055 whole entry, looked up, the tested form may be a part): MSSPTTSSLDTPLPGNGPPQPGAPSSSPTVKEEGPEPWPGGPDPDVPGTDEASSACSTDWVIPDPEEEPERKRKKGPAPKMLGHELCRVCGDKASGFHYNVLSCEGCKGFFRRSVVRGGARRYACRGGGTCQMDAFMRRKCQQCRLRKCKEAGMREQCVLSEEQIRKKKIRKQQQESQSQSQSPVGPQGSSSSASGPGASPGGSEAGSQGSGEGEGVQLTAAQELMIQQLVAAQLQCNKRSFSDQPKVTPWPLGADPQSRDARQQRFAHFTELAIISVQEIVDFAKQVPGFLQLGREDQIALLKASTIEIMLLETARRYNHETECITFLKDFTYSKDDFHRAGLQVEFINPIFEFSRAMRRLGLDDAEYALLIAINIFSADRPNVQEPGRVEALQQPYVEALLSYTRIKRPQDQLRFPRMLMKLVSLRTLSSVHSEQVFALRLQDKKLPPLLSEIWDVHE
hcDAF12 conf – hcDAF-12 agonism, confirmation assay. shares compounds with hcDAF-12 act. HEK293 hcDAF-12 lit1-tk-luc reporter, luminescence; % of Δ7-dafachronic acid response. activation, % at 6.8 µM. 3,400 compounds, 61% hits. AID 743032;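 active = mean activation across triplicate tests above the threshold derived from the earlier primary screen, cut at about 5.5% in these data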;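 also: 0% = DMSO only wells and 100% = 3 µM Δ7-dafachronic acid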
hgDAF12 conf – hgDAF-12 agonism, confirmation assay; activation, % at 6.8 µM; HEK293 GAL4-hgDAF12 luciferase reporter, agonist mode; percent of butyrate response; 3,300 compounds, 80% hits; shares compounds with hgDAF-12 ag; AID 743050;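 active = mean activation over triplicate wells above the hit cutoff derived from the earlier primary screen, cut at about 11% in these data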;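 also: 0% = DMSO low control and 100% = 2 mM sodium butyrate high control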
LXRb DAF12 ctr – counter-screen for DAF-12 agonists: agonists of human LXR-beta. AID 743051. shares compounds with hgDAF-12 ag. 3,300 tested, under 10 active. activation, % at 6.8 µM. HEK293 Gal4-LXR luciferase reporter, 24 h;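 active = mean activation of the triplicate above a set limit carried over from the primary screen, none filed active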
* marks the source's active call; other numbers are inactive results; x = no result shown. Only some compounds are listed: those with a hit (about 4.1% of all), similar ones and a draw of the others.

SMILES	hcDAF-12 act	ssDAF12 agonist	DAX1 inh-1	DAX1 inh-2	hgDAF-12 ag	DAX1 inh confirm	SF1 AF2mut Luc	hgDAF12 conf	LXRb DAF12 ctr	others
C(=N\Nc1ccccn1)/c1ccc2c(c1)OCCO2	6.0*	1	1	5.6*	27*	15*	9.4*	22*	1
Cc1ccc(NC(=O)c2cc(C(=O)Nc3ccc(C)cc3)n(C)n2)cc1	3	-1	3	0	2	x	x	x	x
CCN=c1scc(-c2ccc(F)cc2)n1/N=C/c1ccccn1	2	-2	2	6.8*	21*	7.2*	4.8*	8	0
O=c1c2cc(-c3ccccc3)sc2nc2n1CCC2	4	0	x	5.4*	20*	15*	7.7*	18*	1
O=C(c1ccccc1)n1ccc(-c2cnc(-c3ccccc3)s2)n1	7.7*	1.0*	1	4.9*	18*	13*	5.6*	20*	1	LXRb hcDAF ctr=2;hcDAF12 conf=7.1*
O=C(NCCS(=O)(=O)NCCc1ccccc1)c1ccc2c(c1)OCO2	5.6*	1.1*	4.3*	10*	15*	7.9*	3.1*	14*	1
COc1ccc(-c2nn(-c3ccccc3)cc2N)cc1	4	0	2	5.3*	16*	9.2*	5.8*	16*	0
c1ccc2nc3c(nc2c1)[nH]c1ccccc13	7.0*	1.7*	3	4.6*	18*	14*	7.6*	17*	1	LXRb hcDAF ctr=2;hcDAF12 conf=11*
COC(=O)[C@H]1C[C@H](OC(=O)NC2CCCC2)[C@@]2(O)CN(S(=O)(=O)c3ccc(C)cc3)CC2[C@H]1C(=O)OC (stereo partly drawn)	1	-1	0	0	-1	x	x	x	x
O=C(CSc1ncnc2sc3c(c12)CCCC3)Nc1ccc(Oc2ccccc2)cc1	0	-1	x	0	1	x	x	x	x
COc1ccccc1-c1noc(-c2cc(OC)c(OC)c(OC)c2)n1	-2	-1	1	0	-1	x	x	x	x
Cc1ccc(-c2nc3ccc([N+](=O)[O-])cc3[nH]2)cc1	7.1*	0	-2	9.2*	18*	14*	6.7*	18*	1	LXRb hcDAF ctr=1;hcDAF12 conf=7.1*
COc1cccc(C(=O)Nc2ccc3c(C)cc(=O)oc3c2)c1	6.1*	1.0*	1	17*	13*	14*	10*	21*	1
Nc1nc(CCl)nc(Nc2ccccc2)n1	2	-2	-2	-1	3	x	x	x	x
Cc1cccc(NC(=S)N(C)Cc2cn(C)c3ccccc23)c1	1	-1	-1	-1	-1	x	x	x	x
Cc1ccccc1Nc1nc(N)c2ccccc2n1	7.1*	0	1	5.3*	19*	12*	5.6*	17*	1	LXRb hcDAF ctr=1;hcDAF12 conf=5
COc1cccc(C(=O)Nc2ccc(-c3nnc(-c4ccco4)o3)cc2)c1	-3	-2	-3	-2	-3	x	x	x	x
CCCCNC(=O)C[C@H]1C[C@@]2(C(=O)OC)C(=C[C@H](C3CCCC3)O[C@@H]2C)N(Cc2ccccc2)C1=O	-1	-2	x	1	-2	x	x	x	x
CCOC(=O)C1(C)CCN1C(=O)c1cccc(C#N)c1 (stereo not drawn)	-1	0	x	0	2	x	x	x	x
Cc1ccc(C(=O)NCC(=O)NCCCc2ccccc2)s1	0	-1	-1	0	-1	x	x	x	x
O=C(O)c1cc(N/N=C/c2ccc3c(c2)OCCO3)ccc1Cl	3	0	-4	4.6*	17*	13*	6.0*	23*	1
C=CCOc1ccc(/C=N/Nc2ccccn2)cc1OC	1	-1	2	5.3*	14*	4.7*	3	11*	0
CCOc1ccc2oc(C(=O)Nc3cc(C)ccn3)c(C)c2c1	3	0	2	13*	14*	11*	5.0*	17*	1
O=C(Nc1ccccc1)Nc1ccc2c(c1)CCC2	5	1	2	10*	16*	7.5*	5.0*	15*	1
CC(C)(C)c1ccc(S(=O)(=O)N2CCCC2C(=O)N2CCN(c3ccccc3)CC2)cc1 (stereo not drawn)	-4	0	x	-1	0	x	x	x	x
SMILES	hcDAF-12 act	ssDAF12 agonist	DAX1 inh-1	DAX1 inh-2	hgDAF-12 ag	DAX1 inh confirm	SF1 AF2mut Luc	hgDAF12 conf	LXRb DAF12 ctr	others
O=C(Nc1ccc2c(c1)OCCO2)c1cc2sccc2n1Cc1ccccc1	-5	-2	-2	-3	-9	x	x	x	x
Cc1csc(NC(=O)c2oc3ccccc3c2C)n1	18*	2.1*	2	14*	19*	13*	8.0*	17*	1	LXRb hcDAF ctr=2;hcDAF12 conf=18*
O=C(Nc1ncccc1O)c1ccc2c(c1)OCO2	4	0	4	17*	37*	27*	14*	39*	0
Clc1cccc(Cl)c1CSc1cc2c(nn1)-c1ccccc1CC2	-1	-1	-1	-1	-1	x	x	x	x
CCn1c(SCC(=O)c2ccc(-c3ccccc3)cc2)nnc1-c1ccccc1OC	-2	-2	x	-1	-3	x	x	x	x
CCN(CC)CCCn1c2c(c(SCC(=O)Nc3nc(C)cs3)nc1=O)CCC2	-1	0	-1	2	4	x	x	x	x
O=C(Nc1ccc(F)cc1)C1COc2ccccc2O1 (stereo not drawn)	2	0	1	0	6	x	x	x	x
O=C(/C=C/c1ccco1)N1CCc2ccccc21	16*	1.5*	0	10*	16*	13*	6.4*	21*	1	LXRb hcDAF ctr=2;hcDAF12 conf=11*
COc1ccc(CCNS(=O)(=O)CCNC(=O)c2ccccc2)cc1	0	-1	-1	-1	1	x	x	x	x
COc1ccc2c(CN(C)Cc3ccccc3)cc(=O)oc2c1	2	1	x	7.2*	15*	7.6*	4.1*	15*	1
O=C1CCC[C@H]2C[C@H](NCc3cccs3)CC[C@]23CCCN13	-1	-2	x	x	-1	x	x	x	x
Cc1occc1-c1nnc(SC(C)C(=O)Nc2ccccc2F)o1 (stereo not drawn)	4	0	0	10*	15*	9.5*	7.1*	14*	0
COc1ccc2cc(-c3cc(C(=O)OCC(=O)Nc4c(C)n(C)n(-c5ccccc5)c4=O)c4ccccc4n3)ccc2c1	2	0	-2	4.8*	15*	11*	6.4*	12*	1

Compound activity: PubChem, The Scripps Research Institute Molecular Screening Center
